Rows were chosen to be rich in hits. Some 2.4% of all compounds tested hit in one or more screens of this group.
D2 ag-1: agonists of human D2 dopamine receptor. P14416. activation, % at 2 µM. hit rate 0.53% among 340,000. AID 485358. HEK293 T-REx D2 cells, calcium flux agonist mode;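 active = activation over 3 SD above normal in the single-dose calcium agonist read, cut at about 30% in these data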; also: 0% is about no effect
Target sequence (P14416 whole entry, looked up): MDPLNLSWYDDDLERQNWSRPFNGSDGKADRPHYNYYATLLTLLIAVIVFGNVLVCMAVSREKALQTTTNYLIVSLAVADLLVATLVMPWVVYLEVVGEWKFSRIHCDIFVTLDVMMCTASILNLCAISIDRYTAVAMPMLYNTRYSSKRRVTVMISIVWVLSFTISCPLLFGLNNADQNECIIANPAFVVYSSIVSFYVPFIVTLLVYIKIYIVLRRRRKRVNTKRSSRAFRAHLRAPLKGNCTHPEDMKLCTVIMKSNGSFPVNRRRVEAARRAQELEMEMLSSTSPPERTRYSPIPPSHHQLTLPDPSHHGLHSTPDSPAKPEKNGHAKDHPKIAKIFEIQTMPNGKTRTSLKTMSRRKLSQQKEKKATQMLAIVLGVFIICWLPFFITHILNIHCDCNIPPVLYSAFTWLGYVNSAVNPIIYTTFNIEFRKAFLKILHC
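Tetracycline-induced HEK293 Trex cells with D2 receptor force-coupled to calcium signaling, plated overnight at 30 C and loaded with no-wash calcium dye. Calcium flux read kinetically for 180 s after compound addition; responses flag agonists.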
D2 antagonist: antagonists of human D2 dopamine receptor; AID 485344; inhibition, % at 10 µM; HEK293 TREx D2 cells, calcium flux, dopamine EC80; hit rate 2% among 340,000; in the data active = inhibition above about 30%; inactive = below that, where a call was filed; also: 0% is about no effect
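Overnight-induced (tetracycline, 30 C) HEK293 T-REx cells carrying force-coupled D2 receive a no-wash calcium dye, then compound, then EC80 dopamine at 180 s; signals are read kinetically throughout.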
D2 PAM-1: positive allosteric modulators of human D2 dopamine receptor. HEK293 T-REx D2, calcium flux, EC20 dopamine potentiation. potentiation, % at 10 µM. hit rate 0.34% among 340,000;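 active = potentiation over 3 SD above the plate norm, cut at about 30% in these data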; also: 0% is about no effect
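Tetracycline-induced HEK293 T-REx cells force-coupled to calcium signalling expressed D2; compounds were pin-added after a 10 s baseline, read kinetically 180 s, then an EC20 dopamine challenge followed with a further 180 s calcium read.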
D2 ag-2: human D2 receptor agonism in beta-arrestin assay; P14416; DiscoveRx PathHunter D2 beta-arrestin, luminescence, 90 min; 100% = 57 uM dopamine signal; activation, % (test concentration not listed); hit rate 0.084% among 360,000; AID 624465; in the data active = activation above about 40%; inconclusive = between about 15% and that limit
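DiscoveRx PathHunter D2 beta-arrestin cells (2,100/well) attached overnight, then compound-stimulated 90 min at 37 C in HBSS/10 mM HEPES/0.1% Tween-20 buffer; beta-galactosidase complementation read by luminescence after 1 h at ambient temperature. Dopamine 57 uM final (EC100) as control.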
D2 PAM-2: potentiates the human D2 dopamine receptor allosterically. P14416. potentiation, % (no concentration beside the values). hit rate 0.23% among 360,000. AID 624464. DiscoveRx D2 beta-arrestin cells, luminescence, 90 min; 100% = 57 uM dopamine signal; in the data active = potentiation above about 50%; inconclusive = mostly about 30% to 49%
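PathHunter D2 cells, attached overnight at 37 deg C, received compound in DMSO plus dopamine at EC20 (50 nM final) for 90 min at 37 deg C. Beta-arrestin recruitment was read as luminescence after 1 h with detection reagent at ambient temperature.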
* = called active by the depositor; ! = not active in a repeat.

For CC1CCCCC1NC(=O)CSc1nnnn1C (stereo unspecified) the results were D2 ag-1 1, D2 antagonist -6, D2 PAM-1 -11, D2 ag-2 -1 and D2 PAM-2 3.
Screening CCC1(c2ccccc2)C(=O)NCNC1=O returned D2 ag-1 2, D2 antagonist 33*, D2 PAM-1 4, D2 ag-2 -4 and D2 PAM-2 -3.
For CCn1cc2nc(SCC(=O)Nc3cccc(Cl)c3C)n(Cc3ccc(Cl)cc3)c(=O)c2n1 the results were D2 ag-1 1 and D2 PAM-1 -6.
COC(=O)c1ccc(C2C(Oc3ccccc3)C(=O)N2CCc2ccc(F)cc2)cc1 (stereo unspecified) was read as D2 ag-1 1, D2 antagonist 36*, D2 PAM-1 -15, D2 ag-2 -2 and D2 PAM-2 2.
C=CCc1cc(Cl)ccc1OCCOCCNCCOC was read as D2 ag-1 1, D2 antagonist 4, D2 PAM-1 -20, D2 ag-2 -3 and D2 PAM-2 -16.
NC(=O)C1(N2CCCCC2)CCN(CC(=O)Nc2cc(Cl)ccc2Cl)CC1 was read as D2 ag-1 0, D2 antagonist 43*, D2 PAM-1 -25, D2 ag-2 -1 and D2 PAM-2 -11.
`CC1(C(=O)NS(=O)(=O)c2ccc(Cl)s2)CCN1C(=O)CCc1ccccc1` (stereo unspecified) gave D2 ag-2 3 and D2 PAM-2 -1.
Screening Cc1nnc(Sc2nc3ccccc3o2)c2ccccc12 returned D2 ag-1 0, D2 antagonist -10, D2 PAM-1 32*, D2 ag-2 -3 and D2 PAM-2 -19.
Screening CN(C)c1ccc(C(CNC(=O)Cc2cccc3ccccc23)N(C)C)cc1 (stereo unspecified) returned D2 ag-1 0, D2 antagonist 1, D2 PAM-1 -10, D2 ag-2 -1 and D2 PAM-2 -21.
Screening COc1ccc(Cc2nc(-c3ccncc3)no2)cc1 returned D2 ag-1 -1, D2 antagonist -20, D2 PAM-1 5, D2 ag-2 -1 and D2 PAM-2 51*.
For CCOC(=O)CSc1nnc(COc2ccc3ccccc3c2)o1 the results were D2 ag-1 0, D2 antagonist 34*, D2 PAM-1 6, D2 ag-2 -1 and D2 PAM-2 0.
`O=C(N/N=C/c1cn[nH]c1-c1ccccc1)c1ccco1` gave D2 ag-1 1, D2 antagonist 4, D2 PAM-1 13, D2 ag-2 0 and D2 PAM-2 -4.
`COc1ccc(-c2noc(CN(C)S(=O)(=O)c3c(C)cc(C)cc3C)n2)cc1OC` gave D2 ag-1 3 and D2 PAM-1 4.
Screening COc1cc(C(=O)OC(C)C(=O)N2CCCC2)cc2c1OCCO2 (stereo unspecified) returned D2 ag-1 0, D2 antagonist 67*, D2 PAM-1 2, D2 ag-2 -3 and D2 PAM-2 -4.
COc1ccc(/C=C/C(=O)OCC(=O)c2ccc[nH]2)cc1 was read as D2 ag-1 0, D2 antagonist 38*, D2 PAM-1 -12, D2 ag-2 -1 and D2 PAM-2 1.
O=C(NCc1ccccc1)c1nc(-c2cccs2)no1 was read as D2 ag-1 -2, D2 antagonist 36*, D2 PAM-1 -1, D2 ag-2 -8 and D2 PAM-2 -1.
CCCn1c(SCC(=O)c2ccc3c(c2)OCCO3)nc2c1c(=O)n(C)c(=O)n2C was read as D2 ag-1 1, D2 antagonist 31*, D2 PAM-1 21, D2 ag-2 0 and D2 PAM-2 2.
Screening CCCCn1c(N)c(N(CCOC)C(=O)COc2ccc(C(C)=O)cc2)c(=O)[nH]c1=O returned D2 ag-1 0, D2 antagonist 2, D2 PAM-1 5, D2 ag-2 -2 and D2 PAM-2 -9.
For COC(=O)c1ccccc1NC(=O)CSc1c2c(nc3ccc(Cl)cc13)CCCC2 the results were D2 ag-1 0 and D2 PAM-1 0.
For CC1CC(C)CN(CCOc2ccc(Cl)cc2Cl)C1 (stereo unspecified) the results were D2 ag-2 -2 and D2 PAM-2 -18.
CCOC(=O)C1(C)CCN1C(=O)c1cccc(Cl)c1 (stereo unspecified) was read as D2 ag-2 42* and D2 PAM-2 4.
C=CCC1c2cccc(C(=O)O)c2C(=O)N1c1cccc(C)c1 (stereo unspecified) was read as D2 ag-1 0, D2 antagonist 32*, D2 PAM-1 9, D2 ag-2 1 and D2 PAM-2 4.
For Cc1[nH]n2c(=O)cc(Cc3ccccc3)nc2c1C#N the results were D2 ag-1 1, D2 antagonist 42*, D2 PAM-1 1, D2 ag-2 -3 and D2 PAM-2 -1.
O=C(CN1CCCCCC1)Nc1ccc(Br)cn1 was read as D2 ag-1 -1, D2 antagonist 41*, D2 PAM-1 12, D2 ag-2 -5 and D2 PAM-2 -3.
`COc1ccc(C(=O)Nc2cccc(OC(=O)c3ccco3)c2)cc1` gave D2 ag-1 -2, D2 antagonist -2, D2 PAM-1 1, D2 ag-2 -2 and D2 PAM-2 -4.
For N#CCCn1cc(CNC2CCC(O)CC2)c2ccccc21 (stereo unspecified) the results were D2 ag-1 0, D2 antagonist 5, D2 PAM-1 30*, D2 ag-2 -2 and D2 PAM-2 -2.
For O=C(Nc1ccc2nc3n(c(=O)c2c1)CCCCC3)C(=O)Nc1ccccc1F the results were D2 ag-1 0 and D2 PAM-1 -1.
For CCCOc1ccc(C2c3c(oc4ccccc4c3=O)C(=O)N2c2nc(C)c(C(=O)OCC)s2)cc1 (stereo unspecified) the results were D2 ag-1 1 and D2 PAM-1 0.
`OCCSc1ncnc2c1oc1ccccc12` gave D2 ag-1 1, D2 antagonist 7, D2 PAM-1 6, D2 ag-2 -2 and D2 PAM-2 -21.
Cc1ccc2nc(-c3cccc(NC(=O)c4cccc5c(Cl)cccc45)c3)oc2c1 was read as D2 ag-1 -1 and D2 PAM-1 11.
`COc1ccccc1N=c1oc2cc(O)ccc2cc1C(=O)NCC1CCCO1` (stereo unspecified) gave D2 ag-1 1, D2 antagonist 36*, D2 PAM-1 2, D2 ag-2 -6 and D2 PAM-2 -14.

Compound activity from PubChem BioAssay.
